Assay outcomes (PubChem)
Pf growth 96h: P. falciparum growth inhibition at 96 hour, primary screen for plastid delayed-death inhibitors | P. falciparum luciferase reporter growth, 96 h | Potency, µM (series often up to 28.7 µM), for inactives: at the top dose activity change, negative = inhibition, hits mostly inhibitors | 6.9% of 320,000 active | AID 504834; note: % is set by controls: 0 for no effect and ±100 for the full control effect
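P. falciparum expressing integrated firefly luciferase, in erythrocytes at 2% hematocrit, 0.05% parasitemia, incubated with compounds 96 h at 37 C, 5% CO2. Growth inhibition read as loss of luminescence; two-generation exposure targets delayed-death apicoplast inhibitors.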
AMA1-RON2 inh: AMA1-RON2 (P. falciparum) interaction inhibition. AlphaScreen AMA1-biotinylated RON2 peptide binding. 0.2% of 360,000 active. Potency, µM (highest dose often 58.2 µM), for the others: at the highest dose activity change, negative = inhibition, most hits filed as inhibitors;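 note: 0% = vehicle wells and -100% = peptide control; nearly all actives have a fitted effect of over 45% in size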
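AMA1 (3D7) with his tag at 25 nM final met compounds first, then biotinylated RON2 peptide at 25 nM; detection used donor plus acceptor beads, 10 µg/mL apiece, read by AlphaScreen after 30 min at room temperature.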
SARS PLpro yeast: blocks SARS-CoV papain-like protease in a yeast assay. S. cerevisiae expressing SARS-CoV PLpro, growth rescue. Potency, µM (titrated, usually from 32.9 µM), inactives show at the highest dose activity, positive = growth rescue, most hits filed as activators. 0.19% of 330,000 active; calls by dose curve; note: 0% is about no effect; nearly all actives have a fitted effect of over 55% in size
Pf growth 48h: P. falciparum growth inhibition at 48 hours (one generation); P. falciparum luciferase growth in erythrocytes, 48 h; Potency, µM (titrated, usually from 28.7 µM), without a hit: at the highest dose activity change, negative = inhibition, actives largely listed as inhibitors; 5.9% of 310,000 active; note: % is set by controls: 0 for no effect and ±100 for the full control effect
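Erythrocytes infected with P. falciparum carrying an integrated firefly luciferase reporter (2% hematocrit, 0.1% parasitemia final) were exposed to compounds in RPMI 1640 with 0.5% Albumax at 37 C, 5% CO2. Growth inhibition was scored as reduced luminescence.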
Active calls of the source: *; ? = inconclusive; nt = no result given; [ ] = remark or other dose. Sampled rows, rich in hits. Any-hit rate of the full collection: about 9.4%. Unless noted, calls come from the whole dose curve; as a rule, active = well fitted curve in the direction sought with a large enough effect; inconclusive = small, poorly fitted or top-dose-only effect, or another doubt; inactive = no such curve, though single readings can be large; an effect the other way counts as inactive or inconclusive. Potency is the fitted concentration of half-maximal effect.

SMILES	Pf growth 96h	AMA1-RON2 inh	SARS PLpro yeast	Pf growth 48h
O=C(O)c1ccc(/C=C/C(=O)c2ccc3c(c2)OCCCO3)cc1	102%	10%	-4%	54%
CC(=O)Nc1ccc(S(=O)(=O)NCc2ccc(C(=O)NCc3ccc(Cl)cc3)cc2)cc1	?	-11%	-5%[6.58 µM]	nt
Cc1c(OC(C)C(=O)O)ccc2c3c(c(=O)oc12)CCCC3 (configuration not stated)	10µM*	-5%	1%	-1%
O=C1c2ccc3c4c(ccc(c24)C(=O)N1c1cccc(O)c1)CC3	31%	13%	0%	12%
COc1cc(N[C@@H](C)CCCN)c2ncccc2c1	0.57µM*	nt	nt	0.81µM*
CCC(C)c1ccc(NC(=O)c2[nH]c(C)c(C(C)=O)c2C)cc1 (configuration not stated)	3.3µM*	-17%	-5%	4.7µM*
N=c1n(CCN2CCCC2)c2ccccc2n1CC(O)c1ccco1 (configuration not stated)	15%	-2%	1%	?
CNC(=S)N/N=C/c1cn(CCOc2ccc(OC)cc2)c2ccccc12	5.9µM*	22%[2.32 µM]	?	?
COc1ccc(N=C2C(=O)N3c4c(cccc42)C(C)=CC3(C)C)cc1	12µM*	-23%	-22%	?
CCCCn1c(=N)n(CC(=O)c2ccco2)c2ccccc21	80%	7%	1%	2%
CC(C)CN(C(=O)C1CCC1)c1c(N)n(Cc2ccccc2)c(=O)[nH]c1=O	nt	0%	1%	nt
COC(=O)c1c(NC(=O)c2ccc(S(=O)(=O)N3CCOCC3)cc2)sc2c1CCN(C)C2	?	11%	-6%	13µM*
Cc1ccc(NC2=C(Cl)C(=O)c3ccccc3C2=O)cc1	216%	-23%	16%	79%
O=C(NNCc1ccccc1)c1ccccc1	nt	10%	nt	nt
O=C(NCCc1ccccc1)C(c1ccncc1)N(C(=O)c1csnn1)C1CC1 (configuration not stated)	12µM*	2%	13%	-17%
CCc1cc2c(COC(=O)c3cc(S(=O)(=O)N4CCOCC4)ccc3F)cc(=O)oc2cc1O	15µM*	-6%	0%	?
CCN1CCN(c2cc(C)c3cc(NC(=O)Cc4ccccc4OC)ccc3n2)CC1	?	6%	1%	12µM*
CN1CCc2c(sc3nc(NCCO)n(-c4cccc(Cl)c4)c(=O)c23)C1	4.7µM*	-7%	-2%	nt
Cc1cc(Cl)ccc1OCCCC(=O)NCCCn1ccnc1	16%	8%	4%	0%
CCOC(=O)c1cc2[nH]c3ccccc3c2[n+](-c2ccc([N+](=O)[O-])cc2)c1C	?	8%	-27%	2.6µM*
O=C(CSCc1ccco1)c1ccc(Cl)s1	12µM*	nt	2%	103%
Cc1ccccc1CN(C)C(=O)COC(=O)c1ccc2[nH]c(C)c(C)c2c1	nt	-3%	1%	nt
O=C(Nc1cccc(C(=O)NC2CC2)c1)c1ccc(Cl)c(S(=O)(=O)N2CCOCC2)c1	13µM*	-5%	2%	?
CCc1nn(CCCC(=O)NCc2ccccc2Br)c(=O)c2cc3occc3n12	3%	26%	-12%	-16%
CCCCOc1ccc(/C=C/C(=O)NCCc2nc3ccccc3[nH]2)cc1	12µM*	4%	1%	?
SMILES	Pf growth 96h	AMA1-RON2 inh	SARS PLpro yeast	Pf growth 48h
CCc1cccc(C)c1NC(=S)NCc1ccc2c(c1)cc(C)n2C	6.6µM*	24%	-10%	?
CC(=O)c1sc2c(c1N)c(=O)[nH]c(=O)n2-c1ccccc1	9%	-1%	2%	?
COc1ccc(N(C(=O)C2COc3ccccc3O2)C(C(=O)NC2CCCCC2)c2ccccc2)cc1OC (configuration not stated)	?	-11%	9%	7.4µM*
CN(C)c1cc[n+](CC(=O)Nc2ccccc2C(F)(F)F)cc1	6%	13%	0%	?
Cc1ccc(S(=O)(=O)Cn2nnnc2C(c2ccc(F)cc2)N2CCCCC2)cc1 (configuration not stated)	-11%	25%	11%	?
COc1cc(O)c(C(CCN2CCN(c3ccccc3)CC2)c2ccc(N(C)C)cc2)c(OC)c1 (configuration not stated)	0.66µM*	11µM*	1%	0.83µM*
COc1ccc(CNC(=O)c2ccc(CS(=O)Cc3cccc(Cl)c3)o2)cc1 (configuration not stated)	?	-11%	1%	1%
COc1ccc(N2CCN(CC(=O)c3c[nH]c4ccccc34)CC2)cc1	15%	-13%	1%	-10%
Cc1cccc(COCC(CC(C)C)N2CCN(C(=O)c3ccc(C(F)(F)F)cc3)CCC2=O)c1 (configuration not stated)	?	-2%	5%	10µM*
CCOC(=O)c1sc(NC(=O)CCCn2nc([N+](=O)[O-])c(Cl)c2C)c(C(=O)OCC)c1C	1.3µM*	-28%	16%	2%
COCCn1c(-c2ccc(OC(F)(F)C(F)C(F)(F)F)cc2)nc2c1c(=O)[nH]c(=O)n2CC(C)C (configuration not stated)	6.6µM*	5%	-4%	nt
COc1ccc(C2(CNC(=O)c3ccc(OC)c([N+](=O)[O-])c3)CCOCC2)cc1OC	2.3µM*	-17%	-1%	-8%
O=C(c1cnc2ccc(Cl)cc2c1Cl)N1CCOCC1	-9%	-2%	1%	27%
CCOC(=O)CN(C(=O)COc1nc(-c2ccccc2)cc(C)c1C#N)c1ccc(C)cc1	5.9µM*	-12%	1%	13µM*
CCCC(=O)Nc1ccc(C(=O)/C=C/c2ccc(SC)cc2)cc1	?	-4%	-8%	?
COc1cccc(-c2cc(-c3cccnc3)nc(N)c2C#N)c1	-11%	-2%	1%	-5%
CCCC(O)(c1ccc(Cl)cc1)C(CN1CCOCC1)c1ccc(Cl)cc1 (configuration not stated)	28%	-1%	-1%	1.9µM*
CCc1ccc(N2CC(C(=O)Nc3ccc(S(=O)(=O)Nc4ncccn4)cc3)CC2=O)cc1 (configuration not stated)	35%	8%	-2%	-4%
O=S(=O)(Oc1ccccc1)c1cccnc1	nt	19%	nt	nt
CCN1c2ccccc2-c2nc3ccccc3n2C1c1ccncc1 (configuration not stated)	10µM*	7%	-12%	5.2µM*
O=C(c1cc(=O)c2ccccc2o1)N1CCN(c2ccccc2F)CC1	13%	-19%	-5%	18%
COc1cccc(OC)c1OCCCCN1CCCCC1	13µM*	?	-10%	?
Cc1ccc(C(=O)COC(=O)C(C)N2C(=O)C3C4CCC(C4)C3C2=O)cc1C (configuration not stated)	36%	-1%	-3%	-2%
Cc1ccc(C(=O)Nc2nc3ccccc3[nH]2)cc1	-39%	61%	-8%	-98%
Cc1cccc(NC(=O)COC(=O)c2cccc3c2C(=O)c2ccccc2C3=O)c1C	10µM*	-4%	1%	-25%
SMILES	Pf growth 96h	AMA1-RON2 inh	SARS PLpro yeast	Pf growth 48h
COc1ccc(-n2c(Cc3cccn3C)nnc2SCC(=O)NCc2ccc(F)cc2)cc1	-6%	-5%	-1%	8.3µM*
COc1ccc(N2C(=O)c3ccccc3NC2c2ccc(OC)c(Cn3cc([N+](=O)[O-])cn3)c2)cc1 (configuration not stated)	44%	4%	-2%	?
CCOC(=O)C(=NC(C)C)NNc1cc(Cl)ccc1Cl	0%	-7%	-57%	?
CCC(c1nc2ccccc2[nH]1)n1c(-c2cccnc2)nc2ccccc21 (configuration not stated)	nt	0%	nt	nt
O=C(O)C1C2C=CC(C2)C1C(=O)Nc1cccc(F)c1 (configuration not stated)	?	-8%	4%	-30%
Cc1nnc2sc(-c3ccc(NC(=O)CSc4ccc(Cl)cc4)cc3)nn12	?	1%	-15%	5.2µM*
CCOc1ccc2[nH]c(=O)c(CN(Cc3cccs3)Cc3nnnn3C(C)(C)C)cc2c1	19%	2%	-2%	12µM*
